Screening results (PubChem)
Autofluor counter: flagged as autofluorescent in microsphere protease counterscreen. compound autofluorescence counterscreen, microsphere flow cytometry; hits give high values. fluorescence intensity (test concentration not listed). 3.1% of 360,000 active. AID 624483; in the data active = fluorescence intensity above about 16000; inconclusive = no clear call, values can overlap the other calls
MazEF act: MazEF (E. coli) toxin RNase activation; FAM/BHQ RNA-DNA oligo cleavage fluorescence, 5 h; activation, % at 20 µM; 0.32% of 350,000 active; AID 504720; in the data active = activation above about 50%
Target sequence (P0AE70 whole entry, looked up): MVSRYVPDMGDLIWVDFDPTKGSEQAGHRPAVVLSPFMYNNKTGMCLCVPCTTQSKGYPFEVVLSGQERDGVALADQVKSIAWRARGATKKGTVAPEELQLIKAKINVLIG
BoNT A protease: BoNT A light chain protease inhibition; multiplex microsphere protease substrate cleavage, flow cytometry; inhibition, % at 10 µM; 0.17% of 360,000 active; AID 588499
BoNT-F LC inh: inhibitors of Botulinum neurotoxin F light chain protease | Multiplex microsphere protease cleavage assay, flow cytometry | 0.22% of 360,000 active | inhibition, % at 10 µM; in the data active = inhibition above about 35%, passing the limit was not always enough; inconclusive = no clear call, values can overlap the other calls
Anthrax LF prot: anthrax lethal factor protease inhibition; multiplex microsphere protease cleavage assay, LF; 0.12% of 360,000 active; inhibition, % at 10 µM; AID 588501
Large screens that a line does not name were inactive. A selection: hits, their analogues and other compounds. The true share with any hit is near 3.6%. Cut-off read from the data, not from the text of the source, unless noted: active = inhibition above about 30%; inconclusive = no clear call, values can overlap the other calls; inactive = below that.

CCCCc1c(O)nc(N2CCN(Cc3ccccc3)CC2)[nH]c1=O	Autofluor counter 21940
O=C(C1CC(=O)N(c2ccccc2)C1)N1CCN(C2=NS(=O)(=O)c3ccccc32)CC1 (centres undefined)	Autofluor counter 23523
CCc1ccc(NC2=NC(C(=O)NC3CCCCC3)CC(=O)N2)cc1 (centres undefined)	Autofluor counter 20212, BoNT A protease inconclusive
CCN1CCN(Cc2oc(CO)cc(=O)c2O)CC1	Autofluor counter 19271, BoNT A protease inconclusive
CC(C)Cc1nnc(NS(=O)(=O)Cc2ccccc2)s1	Autofluor counter 21019
CCOC(=O)CN1C(=O)C(CC)Oc2ccccc21 (centres undefined)	Autofluor counter 24132
Cn1cnnc1SCC(=O)c1c[nH]c2ccccc12	Autofluor counter 25248
O=C(NCc1ccccc1)C1CC2CCCC(C1)C2=O (centres undefined)	Autofluor counter 17138, BoNT A protease inconclusive
O=C(CN1C(=O)C(=O)c2ccccc21)NC1CCCCC1	Autofluor counter 21596, BoNT A protease inconclusive
COc1cc(Br)cc(CN2CCN(C)CC2)c1O	Autofluor counter 22111, BoNT A protease inconclusive
O=C(COC(=O)c1ccc(Br)o1)NCC1CCCO1 (centres undefined)	Autofluor counter 21346
Cn1nc(C(F)(F)F)c(C(=O)Nc2cccc(Cl)c2)c1Cl	Autofluor counter 25124
CC(C(=O)NC(=O)NC1CCCCC1)N1CCN(c2ccc(O)cc2)CC1 (centres undefined)	none
OCCCNc1ncnc2c1ncn2[C@H]1CN(Cc2ccc3c(c2)OCO3)C[C@@H](CO)O1	none (no result: MazEF act)
Cc1cccc(OCCCn2ccnc2)c1	Autofluor counter 21296, BoNT A protease inconclusive
CCOC(=O)c1c(C)n(C)c2ccc(OCC(O)CN(CC)CC)cc12 (centres undefined)	none
CCCSc1nc(C)c(C(C)=O)cc1C#N	none
CCOc1cc(NC(=S)Nc2ccccc2OC)c(OCC)cc1NC(=O)c1ccccc1C	Autofluor counter 16184
Cc1cccc(S(=O)(=O)NC(=O)C2(C)CCN2C(=O)Cc2ccc(-c3ccccc3)cc2)c1 (centres undefined)	none (no result: MazEF act)
CCOC(=O)C1=CN(CC)S(=O)(=O)NC1c1cccc(OC)c1 (centres undefined)	none
O=C(NCc1ccc(F)cc1)c1cccc2c1C(=O)c1ccc(N3CCC(N4CCCCC4)CC3)cc1S2(=O)=O	none
Cc1cc(NC(=O)COC(=O)c2c(C)nn(Cc3ccccc3Cl)c2Cl)no1	Autofluor counter 24183
O=C(Nc1ccccc1)/C(=C/c1cccnc1)NC(=O)c1ccccc1	none
CC(C)NS(=O)(=O)c1ccc(OCC(=O)N2CCN(Cc3ccc4c(c3)OCO4)CC2)c(Cl)c1	Autofluor counter 20603
Cc1cccc(NC(=O)c2ccc(NCCc3ccccc3)c([N+](=O)[O-])c2)c1	MazEF act 575
NNS(=O)(=O)c1ccc(Sc2ccccn2)c([N+](=O)[O-])c1	MazEF act 220.2
CCC(/C=C1\Sc2ccc(OC)cc2N1CCO)=C\c1sc2ccc(OC)cc2[n+]1CCO	BoNT A protease 40.5
Cc1ccccc1C(=O)N=c1ccn(-c2nc3ccccc3nc2NS(=O)(=O)c2ccc(F)cc2)cc1	none
COc1ccc(N2CCN(C(=O)CSc3nnc4n3C(C)(C)Cc3ccccc3-4)CC2)cc1	Autofluor counter 22079
Cc1n[nH]c(C)c1C(=O)CC1(O)C(=O)N(Cc2ccccc2)c2ccc(Br)cc21 (centres undefined)	Autofluor counter 22972
COCOCCn1cc(CN2CCS(=O)(=O)N(Cc3ccc(-c4ccc(OC)cc4)cc3)C(C(C)C)C2=O)nn1 (centres undefined)	none
COc1ccc(OC)c(N=c2oc3c(OC)cccc3cc2C(=O)NCc2ccco2)c1	Autofluor counter 16799, MazEF act 76
CCOC(=O)c1ccc(NC(=O)NCc2ccccn2)cc1	none
C=CCn1c(Cc2cccs2)nnc1SCC(=O)Nc1cccc(OC)c1	Autofluor counter 16319
CCC(=O)Nc1ccc(C(=O)CSc2nnc(-c3ccc(O)cc3)n2CC2CCCO2)cc1 (centres undefined)	Autofluor counter 23574
CC(NC(=O)CSc1nc2ccccc2c(=O)[nH]1)c1ccccc1 (centres undefined)	none
COc1ccc(-c2oc(NC(=O)CSc3ncn[nH]3)c(C#N)c2-c2ccc(OC)cc2)cc1	Autofluor counter 22915
CC(CC1CC(C)(C)OC1=O)C(=O)Nc1nncs1 (centres undefined)	Autofluor counter 20331, BoNT A protease inconclusive
COc1ccc(S(=O)(=O)N2CCC(C(=O)NCc3ccncc3)CC2)cc1	none
Cn1c(CN2CCCCC2)nc2cc(NC(=O)c3ccc(F)cc3)ccc21	none
CCOCCCN1C(=O)CN(C2CCCCCC2)C(=O)C1c1ccc(OC)cc1 (centres undefined)	Autofluor counter 19637
Cc1ccc(-c2csc3ncnc(Sc4nnc(CN5CCCCCC5=O)o4)c23)cc1	Autofluor counter 16668
O=S(=O)(c1ccc(-c2cn3ccccc3n2)cc1)N1CCOCC1	Autofluor counter 22528
C=CCOc1ccc(CN(C)CC(O)COc2cccc3ccccc23)cc1 (centres undefined)	none
COc1ccc(NC(=O)C2(C)CCN2C)cc1OC (centres undefined)	none (no result: MazEF act)
COc1ccc(C(=O)C(=O)c2ccc(OCCO)cc2)cc1	none
COc1cccc(/C=N/NC(=O)Cn2cnc3c2c(=O)n(C)c(=O)n3C)c1	none
Cc1cccnc1NC1(C(F)(F)F)N=C(c2ccccc2)NC1=O (centres undefined)	Autofluor counter 20365
Cc1ccc(CC(NC(=O)c2ccccc2)C(=O)NCC(=O)O)cc1 (centres undefined)	Autofluor counter 22985
CC(=O)Nc1ccc(Cl)c(C(N)=O)c1	Autofluor counter 19829
Cc1ccc(NC(=O)CSc2nnc3c(n2)[nH]c2ccccc23)cc1	none
Cc1cc(=S)cc(C)n1CCO	none
COc1ccc(-c2c(C)nn3c(N4CCC(C(=O)NCCN(C)C)CC4)cc(C)nc23)cc1OC	Autofluor counter 23368
O=C(COc1ccc(-c2ccccc2)cc1)N1CCN(S(=O)(=O)Cc2ccccc2)CC1	Autofluor counter 16462
Nc1ccn([C@@H]2O[C@H](C(=O)N3CCCN(Cc4cccs4)CC3)[C@@H](O)[C@H]2O)c(=O)n1	none (no result: MazEF act)
O=C(N/N=C/c1ccc(OCc2ccccc2)cc1)c1cccs1	Autofluor counter 20999
CC1(C(=O)NS(=O)(=O)c2cccc(Cl)c2)CCN1C(=O)C1CCCCC1 (centres undefined)	none (no result: MazEF act)
CCCCn1c(NCc2cccs2)nc2ccccc21	none
COc1ccccc1Oc1ccc2c(c1)C(=O)N(c1ccc(O)cc1)C2=O	none
COC(=O)CSc1cc([N+](=O)[O-])cc2c1c(C1OCCO1)nn2-c1ccccc1	MazEF act 113.8
Cc1cc(NC(=O)c2ccc(NC(=O)CC(C)C)cc2)no1	Autofluor counter 19975
CCOC(=O)C1CCN(C(=O)Nc2cc(Cl)cc(Cl)c2)CC1	none
CCn1c(NC(=O)c2ccc(C)cc2)c2ccccc2nc1=O	none
COC(CNC(=O)C1CC(=O)N(CCc2ccccc2)C1)OC (centres undefined)	Autofluor counter 20271
